Bead autofluor – flagged as autofluorescent in microsphere protease counterscreen; compound autofluorescence counterscreen, microsphere flow cytometry; hits give high values; fluorescence intensity (concentration not given with the values); 360,000 tested, 3.1% active; AID 624483; in the data active = fluorescence intensity above about 16000; inconclusive = no clear call, values can overlap the other calls
SARS 3CLpro inh – SARS-CoV 3CLpro protease inhibitors, primary screen, biochemical, quenched FRET | Replicase polyprotein 1ab (Severe acute respiratory syndrome coronavirus), P0C6X7 | recombinant SARS-CoV 3CLpro, quenched FRET peptide cleavage | inhibition, % at 6 µM | 290,000 tested, 0.14% active; in the data active = inhibition above about 12%
DUSP3 inh – VHR1 phosphatase inhibitors, primary screen, biochemical, absorbance, uHTS | recombinant VHR phosphatase, pNPP absorbance | inhibition, % at 13.3 µM | 290,000 tested, 0.52% active | AID 1654, 2009; in the data active = inhibition above about 50%
Target sequence (P51452 whole entry, looked up): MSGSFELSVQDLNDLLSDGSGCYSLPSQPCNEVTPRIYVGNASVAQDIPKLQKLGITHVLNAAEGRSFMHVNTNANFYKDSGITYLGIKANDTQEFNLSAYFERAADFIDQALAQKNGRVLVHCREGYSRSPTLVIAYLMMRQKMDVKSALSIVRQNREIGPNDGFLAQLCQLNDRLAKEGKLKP
BoNT A protease – BoNT/A light chain protease inhibitors, primary screen, biochemical, flow cytometry, MLPCN library | 360,000 tested, 0.17% active | inhibition, % at 10 µM | Botulinum neurotoxin type A light chain protease (Clostridium botulinum A str. ATCC 3502) | multiplex microsphere protease substrate cleavage; note: plate controls were buffer without enzyme for full effect and enzyme alone for no effect
Anthrax LF prot – Bacillus anthracis LF protease inhibitors, primary screen, biochemical, multiplex microsphere, MLPCN library | 360,000 tested, 0.12% active | Lethal factor (Bacillus anthracis), P15917 | multiplex microsphere protease cleavage assay | inhibition, % at 10 µM | AID 588501, 2011; note: plate controls were buffer without enzyme for full effect and enzyme alone for no effect
BoNT F protease – BoNT/F light chain protease inhibitors, primary screen, biochemical, flow cytometry, MLPCN library. Botulinum neurotoxin type F light chain protease (Clostridium botulinum). Multiplex microsphere protease cleavage assay. inhibition, % at 10 µM. 360,000 tested, 0.22% active. AID 588497, 2011; in the data active = inhibition above about 35%, passing the limit was not always enough; inconclusive = no clear call, values can overlap the other calls; note: plate controls were buffer without enzyme for full effect and enzyme alone for no effect
Numbers without * were called inactive. Sampled rows, rich in hits. Any-hit rate of the full collection: about 3.9%. Cut-off read from the data, not from the text of the source, unless noted: active = inhibition above about 30%; inconclusive = no clear call, values can overlap the other calls; inactive = below that.

What do the screens show for `COc1ccc(-n2c(=O)cc(N3CCOCC3)[nH]c2=O)cc1`?
Bead autofluor: 19939*; SARS 3CLpro inh: 0; DUSP3 inh: 21; BoNT A protease: -1; Anthrax LF prot: -1; BoNT F protease: 1

How did Cn1c(=O)cc(SCC(=O)NCCN2CCN(c3ccccc3F)CC2)c2cc(Cl)ccc21 do in these assays?
Bead autofluor: 22129*; SARS 3CLpro inh: -5; DUSP3 inh: -2; BoNT A protease: inconclusive; Anthrax LF prot: 2; BoNT F protease: 2

What do the screens show for `c1ccc(-c2ccc(CN3CCN(c4ncccn4)CC3)cc2)cc1`?
Bead autofluor: 16137*; SARS 3CLpro inh: -4; DUSP3 inh: 1; BoNT A protease: -1; Anthrax LF prot: -12; BoNT F protease: -2

Results for O=C1NCCCC2c3c(cc(Br)c(O)c3Br)OC12N1CCOCC1 (stereo not given) ?
Bead autofluor: 20273*; SARS 3CLpro inh: 1; DUSP3 inh: 8; BoNT A protease: 6; Anthrax LF prot: 4; BoNT F protease: 9

How did CCOC(=O)Cc1csc(NC(=S)NC(=O)c2ccccc2C)n1 do in these assays?
Bead autofluor: 7875; SARS 3CLpro inh: 3; DUSP3 inh: 53*; BoNT A protease: 0; Anthrax LF prot: -2; BoNT F protease: -2

How did CC[C@@]1(C(=O)OC)N[C@H](CN(C)C(=O)NC(C)C)[C@@H]2C(=O)N(C)C(=O)[C@@H]21 do in these assays?
Bead autofluor: 3691; BoNT A protease: 0; Anthrax LF prot: -2; BoNT F protease: 3

Results for CCOC(=O)c1c(/N=C/c2c(O)n(-c3ccc(F)cc3)c(=S)[nH]c2=O)sc2c1CCCC2 ?
Bead autofluor: 11434; SARS 3CLpro inh: 4; DUSP3 inh: -10; BoNT A protease: 101*; Anthrax LF prot: 56*; BoNT F protease: 43*

What do the screens show for `COc1cccc(-c2cccc3c2NC(=O)C3(C)Cc2cccc(F)c2)c1` (stereo not given)?
Bead autofluor: 3649; BoNT A protease: 0; Anthrax LF prot: -6; BoNT F protease: 9

How did CCOC(=O)C1CCCCC12C(C#N)=C(N)Oc1n[nH]c(C)c12 (stereo not given) do in these assays?
Bead autofluor: 4542; SARS 3CLpro inh: -2; DUSP3 inh: 14; BoNT A protease: -1; Anthrax LF prot: -2; BoNT F protease: -6

Results for O=C(C1CCN(CCc2ccccc2)CC1)N1CCOCC1 ?
Bead autofluor: 3628; BoNT A protease: 0; Anthrax LF prot: -1; BoNT F protease: 5

What do the screens show for `COc1cc(OC)c(-c2nc3cnccc3n2C)cc1OC`?
Bead autofluor: 16895*; SARS 3CLpro inh: 0; DUSP3 inh: -4; BoNT A protease: inconclusive; Anthrax LF prot: -1; BoNT F protease: -5

Results for CCc1nnc(NC(=O)CSc2nnc(C)n2Cc2ccccc2)s1 ?
Bead autofluor: 6940; SARS 3CLpro inh: 0; DUSP3 inh: 5; BoNT A protease: -1; Anthrax LF prot: -8; BoNT F protease: -7

Results for Cc1sc2nc(SCC(=O)NCCO)n(C)c(=O)c2c1C ?
Bead autofluor: 21991*; SARS 3CLpro inh: 0; DUSP3 inh: 6; BoNT A protease: inconclusive; Anthrax LF prot: -10; BoNT F protease: 0

Results for COc1ccc(CN(CC(=O)NCc2ccccc2)C(=O)CCC(=O)Nc2cc(C)ccn2)cc1 ?
Bead autofluor: 6173; SARS 3CLpro inh: -5; DUSP3 inh: 52*; BoNT A protease: -1; Anthrax LF prot: 2; BoNT F protease: 2

What do the screens show for `Cc1ccnc(SCC(=O)N2CCc3ccccc3C2)n1`?
Bead autofluor: 2868; SARS 3CLpro inh: 6; DUSP3 inh: 1; BoNT A protease: 0; Anthrax LF prot: -1; BoNT F protease: -5

What do the screens show for `CCOC(=O)C1=C(CCl)NC(=O)NC1c1ccc2c(c1)OCO2` (stereo not given)?
SARS 3CLpro inh: 3; DUSP3 inh: -4

How did CCOc1c(Cl)cc(CNCC(O)c2ccccc2)cc1OC (stereo not given) do in these assays?
Bead autofluor: 2115; SARS 3CLpro inh: 1; DUSP3 inh: 2; BoNT A protease: 0; Anthrax LF prot: 0; BoNT F protease: -5

How did FC(F)(F)c1cc(-c2ccco2)nc(-n2nc(C(F)(F)F)cc2C2CC2)n1 do in these assays?
Bead autofluor: 20606*; SARS 3CLpro inh: 7; DUSP3 inh: -8; BoNT A protease: 6; Anthrax LF prot: -5; BoNT F protease: 6

How did COc1ccccc1-[n+]1c(C)cc(/C=C2\Sc3ccccc3N2C)cc1C do in these assays?
Bead autofluor: 7146; SARS 3CLpro inh: 2; DUSP3 inh: 11; BoNT A protease: 88*; Anthrax LF prot: 40*; BoNT F protease: -2

What do the screens show for `COc1ccc(NC(=O)CSc2nc(O)c(Cc3ccccc3)c(=O)[nH]2)cc1`?
Bead autofluor: 23050*; SARS 3CLpro inh: -3; DUSP3 inh: -4; BoNT A protease: inconclusive; Anthrax LF prot: -1; BoNT F protease: 1

What do the screens show for `Cc1nc2c(OCc3ccccc3)cccn2c1N(C)C(=O)C1CCCCC1`?
Bead autofluor: 3834; BoNT A protease: 0; Anthrax LF prot: -4; BoNT F protease: -2

What do the screens show for `COc1ccccc1CNC(=O)CCS(=O)(=O)c1ccc(Cl)cc1`?
Bead autofluor: 5902; BoNT A protease: 2; Anthrax LF prot: 0; BoNT F protease: 4

How did CCN(CC)C(=O)c1ccc2nc(-c3ccccc3)c(-c3ccccc3)nc2c1 do in these assays?
Bead autofluor: 2554; SARS 3CLpro inh: 3; DUSP3 inh: 13; BoNT A protease: 0; Anthrax LF prot: 2; BoNT F protease: 1

What do the screens show for `COc1ccc(N2CCN(CC(=O)N3CCC(C)CC3)CC2)cc1`?
Bead autofluor: 17583*; SARS 3CLpro inh: 1; DUSP3 inh: 16; BoNT A protease: -3; Anthrax LF prot: -1; BoNT F protease: -4

Results for CCn1c(C)nc2cc(-c3nnc(-c4c(-c5ccccc5)noc4C)o3)ccc21 ?
Bead autofluor: 16285*; SARS 3CLpro inh: -7; DUSP3 inh: -12; BoNT A protease: 0; Anthrax LF prot: 0; BoNT F protease: 0

What do the screens show for `O=S1(=O)N=C(Nc2nncs2)c2ccccc21`?
Bead autofluor: 22257*; SARS 3CLpro inh: -3; DUSP3 inh: 19; BoNT A protease: inconclusive; Anthrax LF prot: -4; BoNT F protease: 3
